This is a sample that favours compounds with a hit; in the whole collection about 0.95% have one here.
TbPYK inhibitor: T. brucei pyruvate kinase inhibition | Q57TT1 | TbPYK enzyme, Kinase-Glo Plus ATP luminescence, 45 min | Potency, µM (titrated, usually from 76.8 µM), hits mostly inhibitors | actives 0.12% (n = 410,000) | AID 624173; further: nearly all actives have a fitted effect of over 50% in size
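Readout: single end-point luminescence (Kinase-Glo Plus, 10 min). Reaction conditions were TbPYK/substrate plus 130 uM ADP, 45 min at RT, pH 7.2 TEA buffer. No-enzyme wells served as controls, and data were normalized before concentration-response fitting.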
LmPK inhibitor: LmPK (Leishmania mexicana) enzyme inhibition | Q27686 | purified LmPK, Kinase-Glo ATP luminescence, 1 h | Potency, µM (top dose mostly 57.5 µM), most hits filed as inhibitors | actives 0.37% (n = 290,000) | AID 1721
Target sequence (Q27686 whole entry, looked up): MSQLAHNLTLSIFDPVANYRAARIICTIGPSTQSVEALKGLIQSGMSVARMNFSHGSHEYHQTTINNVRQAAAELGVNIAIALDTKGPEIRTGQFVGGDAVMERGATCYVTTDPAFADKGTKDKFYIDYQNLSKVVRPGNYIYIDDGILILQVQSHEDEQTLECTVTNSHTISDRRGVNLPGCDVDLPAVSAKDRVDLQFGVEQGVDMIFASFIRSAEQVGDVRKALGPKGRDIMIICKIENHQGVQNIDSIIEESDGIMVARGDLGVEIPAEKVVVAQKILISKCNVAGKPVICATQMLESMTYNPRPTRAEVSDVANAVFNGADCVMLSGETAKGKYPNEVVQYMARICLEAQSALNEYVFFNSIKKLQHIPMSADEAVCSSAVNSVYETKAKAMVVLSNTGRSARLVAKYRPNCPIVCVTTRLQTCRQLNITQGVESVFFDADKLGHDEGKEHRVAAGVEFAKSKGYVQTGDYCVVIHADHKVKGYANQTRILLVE
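Screened at intermediate enzyme activity to detect both inhibitors and activators: LmPK at 0.1 nM, with a 0.5 nM enzyme column as activation reference. PEP 0.5 mM, ADP 0.1 mM; ATP detected by luminescence after 1 h.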
FBPA Giardia inh: inhibitors of Giardia lamblia fructose-1,6-bisphosphate aldolase; A8B2U2; purified Giardia FBPA; Potency, µM (top dose mostly 59.6 µM), hits mostly inhibitors; actives 0.71% (n = 290,000); further: nearly all actives have a fitted effect of over 55% in size
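40 nM FBPA preincubated 10 min at RT with compound (up to 57.5 uM final), then substrate plus GAPDH/TPI/NAD/arsenate coupling and diaphorase/resazurin added. Fluorescence read after 20 min at RT, 525/598 nm.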
RE007 growth inh: less growth of the S. pombe RE007 Vpr strain | S. pombe RE007 Vpr strain, BacTiter-Glo ATP luminescence, 24 h | Potency, µM (series often up to 92.2 µM), actives largely listed as inhibitors | actives 0.21% (n = 360,000); active means well fitted falling curve with a large enough effect; inconclusive means small, poorly fitted or top-dose-only effect; inactive means no such curve, though single readings can be large or run the other way; further: nearly all actives have a fitted effect of over 50% in size
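Fission yeast RE007 carrying one integrated HIV-1 vpr copy, seeded at OD 0.01 in PMG+AL medium with 23 nL pinned compound. Grown 24 h at 30 degrees; viability read by BacTiter-Glo luminescence after 5 min.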
Numbers stand for hits; . = inactive; ? = inconclusive; / = no result given; ! = not active in a repeat; [ ] = remark or other dose. Unless noted, the call rests on the fitted dose curve; in most records, active means well fitted curve in the direction sought with a large enough effect; inconclusive means small, poorly fitted or top-dose-only effect, or another doubt; inactive means no such curve, though single readings can be large; an effect the other way counts as inactive or inconclusive.

SMILES	TbPYK inhibitor	LmPK inhibitor	FBPA Giardia inh	RE007 growth inh
COc1ccc(OC)c(NC(=O)c2cn3c4c(ccc(Cl)c4c2=O)OC(C)C3)c1 (stereo not given)	.	/	/	/
CN1C(=O)CC(Sc2ccccc2C(=O)O)C1=O (stereo not given)	.	.	.	.
Cc1ccc2[nH]c(=O)c(CN(Cc3ccccc3)C(=S)NCCCN(C)C)cc2c1	.	15.8µM	.	.
O=C(CSc1ccc2ccccc2c1)NCCc1ccc(O)c(O)c1	32µM	.	.	.
COc1ccc(OC)c(CNC(=O)c2ccc3nc(C(C)C)oc3c2)c1	.	/	/	/
O=c1c2c3c(sc2nc2n1CCC2)CCCCC3	.	.	.	.
COc1ccc(OCC2c3cc(OC)c(OC)cc3CCN2C(=O)c2c(F)cccc2F)cc1 (stereo not given)	.	/	/	/
S=c1[nH]nc(COc2ccccc2)n1C1CCCCC1	?	13µM	.	.
CN=c1sc2c(n1C)C(=O)c1ccccc1C2=O	.	/	/	10µM
CC1(C)OCC(CSC2=C(SCC3COC(C)(C)O3)C(=O)c3ncccc3C2=O)O1 (stereo not given)	/	/	1.8µM	/
CCON=C(CC)C1=C(O)CC(c2c(C)cc(C)cc2C)CC1=O (stereo not given)	.	/	/	/
CCc1ccc(N2C(=O)CC(N3CCC(C(=O)OC)CC3)C2=O)cc1 (stereo not given)	.	.	.	10µM
N/C(=N\OC(=O)C1CCCCC1)c1ccccn1	.	14µM	.	.
Cc1cccc(N/C=C/C(=O)c2cccs2)c1C	.	15.8µM	.	.
CCOc1ccc(C(=O)Nc2ccc3oc(-c4ccc5ccccc5c4)nc3c2)cc1	.	/	/	/
O=C(/C=C/c1ccc(Cl)cc1)c1cccnc1	.	.	.	28µM
CCCCc1ccc(-n2c(Cc3cccs3)n[nH]c2=S)cc1	7.9µM	.	.	.
Cc1nc2sc(-c3ccccc3)cc2c(=O)n1-n1cccc1	.	.	.	.
COc1cc(NC(=O)CC(c2cccs2)N2Cc3ccccc3C2=O)cc(OC)c1OC (stereo not given)	.	/	/	/
O=C(/C=C/c1ccco1)N1CCc2ccccc21	?	7.9µM	.	?
COc1ccc(C(=O)CCN2CCCCCC2)cc1	.	.	.	7.1µM
CCOc1ccc(C(=O)CCN2CCCCC2)cc1	.	.	.	35µM
CSc1cccc(Nc2cc(C(=O)NCCCN(C)c3ccccc3)c3ccccc3n2)c1	.	/	/	/
CC(=O)N1c2ccc(S(=O)(=O)NCC3CCC(C(=O)NC(C)(C)C)CC3)cc2CC1C (stereo not given)	.	/	/	/
CCCOc1ccc(C(=O)CCN2CCN(C(=O)OCC)CC2)cc1	.	.	.	32µM
SMILES	TbPYK inhibitor	LmPK inhibitor	FBPA Giardia inh	RE007 growth inh
O=C(O)C1(C(=O)O)CCC1.[NH2-].[NH2-].[Pt+2]	/	/	14µM	/
COc1ccccc1N1CCN(S(=O)(=O)c2c(C)nc3sc(C)c(C)n3c2=O)CC1	.	/	/	/
COc1ccc(N2C(=O)CC(Sc3nnc(-c4ccccc4)o3)C2=O)cc1 (stereo not given)	/	.	.	.[3.69 µM]
Oc1cccc(NC(=S)Nc2ccc(SC(F)F)cc2)c1	.	.	.	.
Cc1ccc(S(=O)(=O)c2ccc([N+](=O)[O-])o2)cc1	.	/	/	7.9µM
O=C(N/N=C/c1ccc2c(c1)OCO2)c1ccccn1	.	11.2µM	.	.
Cc1ccccc1-c1nnc(SCC(=O)Nc2ccc3c(c2)OCCO3)n1N	.	.	.	.
CC12C=C(/C=C/CCc3ccco3)C(C)(C1)C(CCc1ccco1)CC2=O (stereo not given)	/	/	.[12.9 µM]	/
Cc1ccc(C)c(-n2c(-c3ccc4c(c3)OCO4)n[nH]c2=S)c1	5µM	4µM	.	.
C/C(=N\NC(=O)c1ccccn1)c1ccc(C(=O)O)s1	/	15.8µM	?	/
Cc1cc(Cl)c(OCCOCCN2CCC(C)CC2)c(Br)c1	.	.	.	.
O=C(O)c1ccc2nc(-c3cc4cccc(O)c4oc3=O)[nH]c2c1	20µM	/	/	/
CC(C)c1ccc(NC(=O)C2(C)Cc3ccccc3C(=O)O2)cc1 (stereo not given)	.	/	/	/
CCN1C(=O)/C(=C/C=C2\C=CN(CC)c3ccccc32)SC1=S	?	18µM	?	.
CSc1ccc(/C=N/NC(=O)c2cccc(O)c2)cc1	.	8.9µM	.	.
CCCCCCCCCCCCCCCC[N+](C)(C)CCl	.	/	/	22.4µM
CCc1ccc(NC(=O)C2CCN(c3ccc(Sc4ccc(C)cc4)nn3)CC2)cc1	.	/	/	/
Cc1cc(C(=O)Nc2ccccn2)cs1	.	14µM	.	.
N/C(=N\OC(=O)c1ccc2ccccc2c1)c1ccccn1	?	14µM	.	.
CCc1nnc(N/N=C/c2ccc(-c3ccc([N+](=O)[O-])cc3)o2)n1N	.	.	4.5µM	?
S=c1[nH]ncn1/N=C/c1cccc(Oc2ccccc2)c1	?	10µM	.	.
O=C(Nc1nnc(-c2ccncc2)o1)c1ccccc1F	.	.	?	.
Cc1cc(-c2n[nH]c(=S)n2/N=C/c2c[nH]c3ccccc23)n[nH]1	2.8µM	?	.	.
C=CCn1c(O)c(CN2CCOCC2)c(C)c(C#N)c1=O	.	.	14.1µM	.
O=C(O)c1ccc(N/N=C/c2ccc(C(F)(F)F)cc2)cc1	.	.	.	35µM
SMILES	TbPYK inhibitor	LmPK inhibitor	FBPA Giardia inh	RE007 growth inh
Cc1[nH][nH]c(=O)c1C(c1ccc(-c2ccc(C(=O)O)cc2)o1)c1c(C)[nH][nH]c1=O	?	.	5.6µM	.
N/C(=N\N=C\c1ccc2c(c1)OCO2)c1nonc1N	.	11µM	.	.
COc1cccc(CNC(=O)c2[nH]c3cc(C)ccc3c2Sc2ccccc2)c1	.	/	/	/
CCOc1ccc(N2C(=O)CS(=O)(=O)C23C(=O)N(Cc2cccc(Cl)c2)c2ccccc23)cc1 (stereo not given)	.	/	/	/
O=C(O)CCNS(=O)(=O)c1ccc2ccccc2c1	.	.	.	.
CC(C)(C)c1ccc(C(=O)Nc2nc3nc(-c4ccccc4)cc(=O)n3[nH]2)cc1	.	/	/	/
C=CC1=C(C(=O)O)N2C(=O)C(NC(=O)Cc3ccccc3)C2SC1 (stereo not given)	.	.	16µM	.
Cc1ccc(-n2c(-c3ccccc3)n[nH]c2=S)cc1	?	?	.	.
COc1ccc(C(=O)N2CCC3(CCN(C)CC3)CC2)cc1	.	/	.	/
CC1(C)CC(CC(=O)Nc2ccccn2)C(=O)O1 (stereo not given)	.	.	.	.
COc1cc2c(C#N)c(N3CCCCC3)nc(N)c2c(N)n1	.	.	2.2µM	.
CN1C(=O)c2ccccc2Sc2ccc(NC(=O)N3CCN(c4cccc(Cl)c4)CC3)cc21	.	/	/	/
COC(=O)N[C@@H](/C=C/c1ccccc1)C[N+](=O)[O-]	/	/	.	/
COc1cc(C(=O)Nc2ccccn2)cc(OC)c1OC	.	.	.	.
COc1ccccc1CNC(=O)CN1C(=O)CSc2ccc(S(=O)(=O)N3CCCCC3)cc21	.	/	/	/
COc1ccccc1CCNC(=O)C(=O)NCC(c1ccco1)S(=O)(=O)c1cccs1 (stereo not given)	.	/	/	/
CCc1ccc(S(=O)(=O)c2cn(C)c3cc(N4CCN(CC)CC4)c(F)cc3c2=O)cc1	.	/	/	/
Cc1cccc(/C(N)=N/OC(=O)c2cccs2)c1	?	13µM	.	?
CCOc1ccc(NC(=O)CN(C)S(=O)(=O)c2ccc3c(c2)c(=O)n(C)c(=O)n3C)cc1	.	/	/	/

Bioassay records deposited in PubChem BioAssay by National Center for Advancing Translational Sciences (NCATS).
